# Compound activity: PubChem, several laboratories
# hgDAF12 agonist = agonists of H. glycines DAF-12 nuclear receptor; HEK293 GAL4-hgDAF12 UAS-luciferase reporter, agonist luminescence; normalized to butyrate control; activation, % at 6.8 µM; 370,000 tested, 1.8% active; AID 687014;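 active means activation above a cutoff set at the mean of all screened compounds plus 3 SD, cut at about 10% in these data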;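 further: 0% = DMSO wells and 100% = sodium butyrate wells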
# DAX1 StAR inh = blocks DAX1 repression of SF-1 activated StAR promoter; HEK293T StAR-luciferase reporter, SF-1/DAX-1 repression relief; inhibition, % at 6.8 µM; 370,000 tested, 1.1% active;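 active means inhibition above the mean over all tested compounds plus 3 SD, cut at about 3.6% in these data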;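 further: 0% = DAX-1 cells with DMSO and 100% = cells lacking DAX-1 with DMSO; higher inhibition means more luminescence from relief of DAX-1 repression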
# Wnt bcat act = activates Wnt/beta-catenin signaling in a reporter cell assay; 300,000 tested, 1.2% active; AID 743398; activation, % at 9.35 µM; activator, plate reader; in the data active means activation above about 30%, passing the limit was not always enough; inconclusive means no clear call, values can overlap the other calls;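 further: 0% = neutral control wells and 100% = positive control wells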
# ssDAF-12 act = activators of S. stercoralis DAF-12 nuclear receptor; 370,000 tested, 1% active; activation, % at 6.8 µM; HEK293 ssDAF-12/GRIP1 lit1-tk-luc reporter, luminescence; % of 3 µM dafachronic acid response; AID 652126;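 active means activation above the mean over all tested compounds plus 3 SD, cut at about 0.9% in these data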;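 further: 0% = DMSO-only wells and 100% = 3 µM delta7-dafachronic acid wells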
# hcDAF-12 act = activates DAF-12 receptor from parasite H. contortus. 370,000 tested, 1.4% active. activation, % at 6.8 µM. HEK293 hcDAF-12 lit1-tk-luc reporter, luminescence; 0% DMSO, 100% Δ7-dafachronic acid;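 active means activation above the mean of all tested compounds plus 3 SD, cut at about 5.5% in these data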;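 further: 100% = response to 3 µM Δ7-dafachronic acid high control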
# esBAF inh = inhibitors of esBAF chromatin remodeling in mouse ES cells | Bmi1-luciferase knock-in reporter, 24 h; 100% = twice the neutral-well signal | reporter increase, % at 12.5 µM | 350,000 tested, 2% active; in the data active means activation above about 40%; inconclusive means no clear call, values can overlap the other calls;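 further: 0% = median of the plate's neutral control wells and 100% = double that signal; a rise in the Bmi1 reporter signal indicates esBAF inhibition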
# hgDAF12 conf = confirmation of H. glycines DAF-12 agonists; shares compounds with hgDAF12 agonist; HEK293 GAL4-hgDAF12 luciferase reporter, agonist mode; percent of butyrate response; activation, % at 6.8 µM; 3,300 tested, 80% active; AID 743050;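 active means mean activation over triplicate wells above the hit cutoff derived from the earlier primary screen, cut at about 11% in these data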;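 further: 0% = DMSO low control and 100% = 2 mM sodium butyrate high control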
# LXR ag 2 = LXR-beta agonism as DAF-12 counter-screen; HEK293 Gal4-LXR luciferase reporter, 24 h; shares compounds with hgDAF12 agonist; 3,300 tested, under 10 active; activation, % at 6.8 µM;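 active means mean activation of the triplicate above a set limit carried over from the primary screen, none filed active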
# Target sequence (P55055 whole entry, looked up, the tested form may be a part): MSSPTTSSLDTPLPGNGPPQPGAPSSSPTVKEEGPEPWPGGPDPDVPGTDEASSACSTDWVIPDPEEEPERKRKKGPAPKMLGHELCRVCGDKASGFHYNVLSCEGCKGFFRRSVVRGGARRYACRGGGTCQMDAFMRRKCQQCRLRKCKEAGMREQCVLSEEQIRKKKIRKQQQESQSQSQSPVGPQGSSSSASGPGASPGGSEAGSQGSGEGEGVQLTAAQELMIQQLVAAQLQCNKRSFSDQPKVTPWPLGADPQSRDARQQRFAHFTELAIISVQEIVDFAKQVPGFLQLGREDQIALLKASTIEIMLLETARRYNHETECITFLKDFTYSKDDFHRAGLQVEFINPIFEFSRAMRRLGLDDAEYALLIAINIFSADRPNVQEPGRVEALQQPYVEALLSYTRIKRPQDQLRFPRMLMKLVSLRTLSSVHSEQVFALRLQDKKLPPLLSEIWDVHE
# Starred values were filed as active, the others as inactive; ? = inconclusive; . = no result shown. Only some compounds are listed: those with a hit (about 4.2% of all), similar ones and a draw of the others.
SMILES,hgDAF12 agonist,DAX1 StAR inh,Wnt bcat act,ssDAF-12 act,hcDAF-12 act,esBAF inh,hgDAF12 conf,LXR ag 2
CSc1nnc(-c2ccc([N+](=O)[O-])cc2)o1,3,0,-1,-1,-1,2,.,.
O=C(Nc1ccccc1)OCCCc1ccccc1,16*,1,?,-1,0,57*,12*,0
C/C(=N\NC(=O)c1cc(C)[nH]n1)c1cccs1,17*,4.5*,35*,0,4,-16,14*,1
N#Cc1ccc(C(=O)Nc2nc3ccccc3[nH]2)cc1,16*,2,-1,0,2,25,11*,1
C[C@H]1CN([C@@H](C)CO)C(=O)c2cccc(NC(=O)C3CC3)c2O[C@@H]1CN(C)CC1CC1,.,.,.,.,.,-6,.,.
Oc1c(C=NCc2ccccc2)sc2ccccc12,15*,1,9,0,4,.,16*,0
O=C(N/N=C/c1ccc2c(c1)OCO2)c1cccs1,24*,4.4*,-4,1.5*,6.1*,33,19*,1
COc1ccc(NC(=O)CSc2nc3ccsc3c(=O)n2CCC(=O)O)c(OC)c1,14*,0,0,-1,1,9,1,0
O=c1[nH]c(/C=C/c2ccccc2Cl)nc2ccccc12,14*,2,29,0,2,0,21*,1
CCOc1ccc(/C=N/N(C)c2ccccc2)cc1OC,14*,3,.,-1,4,86*,16*,1
CN1C(=O)c2cc(NC(=O)C3CCCCC3)ccc2OC[C@H]2O[C@@H](CC(=O)NCc3ccccc3F)CC[C@@H]21,.,.,.,.,.,0,.,.
CO[C@H]1CN(C)C(=O)c2ccc(NC(C)=O)cc2OC[C@@H](C)N(C(=O)C2CCCCC2)C[C@@H]1C,.,.,.,.,.,0,.,.
O=C(Nc1cccc(NC(=O)c2ccc3c(c2)OCO3)c1)c1ccccc1,3,-1,4,-1,-2,.,.,.
Cc1noc(C)c1NC(=O)N(C)C[C@H]1OCCCC[C@H](C)Oc2ccc(N(C)C)cc2C(=O)N([C@H](C)CO)C[C@@H]1C,.,.,.,.,.,-4,.,.
CSc1ccccc1OCc1cc(C(=O)NCc2ccc(C)s2)no1,2,0,0,-1,1,-5,.,.
Cc1noc(C)c1C(=O)Nc1ccc(Cl)cc1C(F)(F)F,.,.,-1,.,.,1,.,.
O=C(C[C@@H]1CC[C@@H]2NC[C@H](O)COC[C@H]2O1)NCc1ccc2c(c1)OCO2,.,.,.,.,.,2,.,.
COc1ccc2nc(NC(=O)c3cccnc3SC)sc2c1,17*,2,13,-1,4,?,14*,0
CO[C@H]1CN(C)C(=O)c2cc(NC(C)=O)ccc2OC[C@H](C)N(C(=O)c2cccnc2)C[C@H]1C,.,.,.,.,.,-4,.,.
O=C(/C=C/Nc1ccc([N+](=O)[O-])cc1)c1ccc(Br)cc1,-1,1,-2,0,-1,.,.,.
Cc1cccc2c1-c1sc(C(=O)Nc3nccs3)cc1CO2,19*,3,27,0,1,47*,14*,1
C[C@H]1CN([C@@H](C)CO)C(=O)c2cc(NC(=O)CCCN(C)C)ccc2O[C@@H]1CN(C)Cc1ccccc1,.,.,.,.,.,5,.,.
Cc1ccsc1/C=N/NC(=O)c1ccc2ccccc2c1,14*,3,20,0,2,.,11*,0
CN1C(=O)C(c2cn(C)c3ccccc23)(c2cn(C)c3ccccc23)c2cc(F)ccc21,14*,-1,-2,2.4*,3,.,2,0
O=C(N/N=C/c1c[nH]c2ccccc12)c1ccncc1,3,0,-1,0,5,.,.,.
O=C(CSC(=S)N1CCSCC1)c1ccc(Cl)cc1,13*,2,6,-1,1,.,14*,1
COc1ccc(/C=C/C2=Nc3ccccc3NC(C)(C)C2)cc1OC,16*,2,40*,1.0*,6,44*,7,0
